Bioassay records deposited in PubChem by Broad Institute.
EZH2 inh – inhibitors of human EZH2/PRC2 methyltransferase; PRC2 H3K27 methylation, DELFIA TRF, 1 h; Q15910; inhibition, % at 12.5 µM; hit rate 0.35% among 57,000; AID 651548;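 active = mean inhibition of replicates at least 50% and every single replicate also reaching 50%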;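 note: dimethyl H3K27 on biotinylated H3 21-44 peptide detected by antibody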
Target sequence (Q15910 whole entry, looked up): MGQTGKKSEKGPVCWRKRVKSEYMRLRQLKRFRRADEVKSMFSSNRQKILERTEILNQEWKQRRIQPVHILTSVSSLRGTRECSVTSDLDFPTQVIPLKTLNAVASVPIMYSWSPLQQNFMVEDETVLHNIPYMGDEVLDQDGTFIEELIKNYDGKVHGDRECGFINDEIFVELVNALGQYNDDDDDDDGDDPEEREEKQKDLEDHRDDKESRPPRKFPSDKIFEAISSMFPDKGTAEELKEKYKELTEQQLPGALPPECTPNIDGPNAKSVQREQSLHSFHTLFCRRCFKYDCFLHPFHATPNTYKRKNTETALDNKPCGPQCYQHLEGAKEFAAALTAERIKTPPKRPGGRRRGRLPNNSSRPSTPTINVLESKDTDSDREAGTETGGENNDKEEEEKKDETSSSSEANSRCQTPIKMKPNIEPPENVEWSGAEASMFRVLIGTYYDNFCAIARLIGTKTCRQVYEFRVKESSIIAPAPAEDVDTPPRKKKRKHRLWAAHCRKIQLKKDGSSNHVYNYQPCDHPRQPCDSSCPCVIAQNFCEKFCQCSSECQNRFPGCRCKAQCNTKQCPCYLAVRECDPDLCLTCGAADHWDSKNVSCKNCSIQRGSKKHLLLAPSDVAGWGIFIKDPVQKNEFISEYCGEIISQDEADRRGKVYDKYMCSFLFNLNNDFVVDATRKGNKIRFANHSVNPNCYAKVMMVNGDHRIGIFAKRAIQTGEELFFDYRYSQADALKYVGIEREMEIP
Each line names hits and unclear results; the compound was inactive in the other large screens. Many of the other results were omitted from the sample, so hits are more common in it than they were.

Cc1cc(-c2ccc(N=Nc3cc(S(=O)(=O)O)c4ccccc4c3N)c(C)c2)ccc1N=Nc1cc(S(=O)(=O)O)c2ccccc2c1N	EZH2 inh 99.3
O=C(OCC1OC(Oc2ccc(O)cc2COC(=O)C2(O)C(O)CCC(=O)C2O)C(O)C(O)C1O)c1ccccc1 (centres undefined)	none
COc1ccc(N(CC(=O)Nc2ccccc2Br)S(C)(=O)=O)cc1OC	none
COC(=O)CCCCCCC(=O)N/N=C/c1cc(O)ccc1[N+](=O)[O-]	none
Cc1ccc(S(=O)(=O)c2c(C)nn(C(C)(C)C)c2OC(=O)c2ccccc2Br)cc1	none
CC(C)(C)Sc1nc2ccccc2[nH]c1=S	none
CC(C)=CCN[C@H](CO)c1ccccc1	none
Cc1cccc(OCC(=O)Nc2ccccc2C(=O)NC2CCCCC2)c1	none
CCOc1ccc(C)cc1S(=O)(=O)NCC1CCCO1 (centres undefined)	none
CC(C)(c1ccc(NS(=O)(=O)C(F)(F)F)cc1)c1ccc(C(C)(C)c2cccc(NS(=O)(=O)C(F)(F)F)c2)cc1	EZH2 inh 52
CCn1c(O)c(/C=C2/C=CC=N2)c(=O)[nH]c1=S	none
COc1ccc(CN2C(=O)C(O)(CC(=O)c3ccco3)c3ccccc32)cc1OC (centres undefined)	none
O=C1/C(=C/c2cn[nH]c2-c2ccc(F)cc2)CS/C1=C\c1cn[nH]c1-c1ccc(F)cc1	none
COc1ccc(CN2C(=O)C(O)(CC(=O)c3ccc(C)s3)c3ccccc32)cc1OC (centres undefined)	none
O=C(CSc1nnc2ccccn12)Nc1c(Cl)cc(Cl)cc1Cl	none
Cc1cc(Oc2ccccc2)nc(SCC(N)=O)n1	none
O=c1[nH]c(=O)n(Cc2c(Cl)cccc2Cl)cc1F	none
O=C(NO)c1ccc(C(=O)N/N=C/c2ccc(O)cc2)cc1	none
O=C1c2ccccc2C2=Nc3ccccc3SC(c3ccsc3)C12 (centres undefined)	none
Cc1ccc(-c2cc3ccccn3c2C(=O)CSc2nnc(C)s2)cc1	EZH2 inh 53
CCOc1cc(C2c3c(oc4ccc(F)cc4c3=O)C(=O)N2CCc2ccc(OC)cc2)ccc1O (centres undefined)	none
CC(=O)c1cccc(NC(=O)C(C)NS(=O)(=O)c2ccc(Br)cc2)c1 (centres undefined)	none
COc1c(O[C@@H]2O[C@H](C(=O)O)[C@@H](O)[C@H](O)[C@H]2O)cc2oc(-c3ccc(O)cc3)cc(=O)c2c1O	none
C=CCNC(=O)[C@H]1[C@@H]2C(=O)O[C@@H](c3ccccc3)[C@@H](c3ccccc3)N2[C@@H](c2ccccc2OCCO)[C@]12C(=O)Nc1ccc(C#Cc3ccc(OC)cc3)cc12	none
Cc1cc(C(F)(F)F)nc(SCc2cccc(C(=O)O)c2)n1	none
Cc1ccsc1/C=N/NC(=O)CCCCCC(=O)Nc1ccccc1O	none
CCCCN1C(=O)NC(C(F)(F)F)(C(F)(F)F)C2=C1CC(C)(C)CC2=O	none
COc1ccc(C)cc1NC(=O)CN(c1cc(Cl)c(Cl)cc1Cl)S(C)(=O)=O	none
CN(C)/C=C/C=C1C(=O)CCCC1=O	EZH2 inh 54
CS(=O)(=O)N(CC(=O)Nc1cccc(Cl)c1Cl)c1ccc(F)c(Cl)c1	none
O=C(CCCCC(=O)N/N=C/c1ccc(O)c(O)c1O)NO	EZH2 inh 76
Cc1cc(C)nc(NS(=O)(=O)c2ccc(NC(=O)c3ccc(C(=O)c4ccccc4)cc3)cc2)n1	none
